Assay results from the supplement of paper PMC8975748.
Structures can show the parent of a compound that is named as a salt. ± gives the standard deviation of the averaged measurements.

Experiments:
[1] = tested on: Saccharomyces cerevisiae BY4741 SeMeCo community; test: mean cell size (pixel area) (pixels); higher = larger cells; conditions: 10 µM; 24 h; SM minimal medium
Outline: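 A fluorescent Saccharomyces cerevisiae BY4741 community carrying four plasmids was used, with each plasmid complementing one auxotrophy and bearing a fluorescent marker. An overnight preculture at OD600 = 1.0 was diluted to OD600 = 0.3, and 70 µl went into 384-well plates acoustically predosed with drug (final 10 µM) in SM medium for 24 h. After paraformaldehyde fixation, cells were imaged by automated confocal microscopy and analysed in Harmony, giving the mean cell pixel area per well. Each value is the average of 3 replicates. Same SeMeCo high-content imaging drug screen: Selleck FDA-approved drugs at 10 µM, 24 h in SM medium, 384-well plates, 3 replicates.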

[2] = tested on: Saccharomyces cerevisiae BY4741 SeMeCo community; test: z-score of prototroph abundance vs DMSO median; higher = larger share of this subpopulation than in DMSO controls; conditions: 10 µM; 24 h; SM minimal medium; subpopulation (auxotrophy): Prototroph
Outline: (§1)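 A Saccharomyces cerevisiae BY4741 community carried four plasmids, each restoring one auxotrophy and encoding a distinct fluorescent protein. It was pre-grown overnight to OD600 1.0, diluted to 0.3, and 70 µl was added to 384-well plates acoustically predosed with library drugs (10 µM final), then grown 24 h in minimal SM medium. Cells were paraformaldehyde-fixed and imaged by automated confocal microscopy, with single-auxotroph fluorescent strains setting thresholds and autofluorescence correction. Each subpopulation's abundance was scored as a z-score against the vehicle-well median.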

[3] = tested on: Saccharomyces cerevisiae BY4741 SeMeCo community; test: z-score of subpopulation abundance vs DMSO median, subpopulation auxotrophic for M; higher = larger share of this subpopulation than in DMSO controls; conditions: 10 µM; 24 h; SM minimal medium; subpopulation (auxotrophy): M
Outline: as §1

[4] = tested on: Saccharomyces cerevisiae BY4741 SeMeCo community; test: z-score of subpopulation abundance vs DMSO median, subpopulation auxotrophic for U; higher = larger share of this subpopulation than in DMSO controls; conditions: 10 µM; 24 h; SM minimal medium; subpopulation (auxotrophy): U
Outline: as §1

[5] = tested on: Saccharomyces cerevisiae BY4741 SeMeCo community; test: z-score of subpopulation abundance vs DMSO median, subpopulation auxotrophic for H; higher = larger share of this subpopulation than in DMSO controls; conditions: 10 µM; 24 h; SM minimal medium; subpopulation (auxotrophy): H
Outline: as §1

[6] = tested on: Saccharomyces cerevisiae BY4741 SeMeCo community; test: z-score of subpopulation abundance vs DMSO median, subpopulation auxotrophic for LU; higher = larger share of this subpopulation than in DMSO controls; conditions: 10 µM; 24 h; SM minimal medium; subpopulation (auxotrophy): LU
Outline: as §1

[7] = tested on: Saccharomyces cerevisiae BY4741 SeMeCo community; test: z-score of subpopulation abundance vs DMSO median, subpopulation auxotrophic for LM; higher = larger share of this subpopulation than in DMSO controls; conditions: 10 µM; 24 h; SM minimal medium; subpopulation (auxotrophy): LM
Outline: as §1

[8] = tested on: Saccharomyces cerevisiae BY4741 SeMeCo community; test: z-score of subpopulation abundance vs DMSO median, subpopulation auxotrophic for HM; higher = larger share of this subpopulation than in DMSO controls; conditions: 10 µM; 24 h; SM minimal medium; subpopulation (auxotrophy): HM
Outline: as §1

[9] = tested on: Saccharomyces cerevisiae BY4741 SeMeCo community; test: z-score of subpopulation abundance vs DMSO median, subpopulation auxotrophic for HU; higher = larger share of this subpopulation than in DMSO controls; conditions: 10 µM; 24 h; SM minimal medium; subpopulation (auxotrophy): HU
Outline: as §1

[10] = tested on: Saccharomyces cerevisiae BY4741 SeMeCo community; test: z-score of subpopulation abundance vs DMSO median, subpopulation auxotrophic for UM; higher = larger share of this subpopulation than in DMSO controls; conditions: 10 µM; 24 h; SM minimal medium; subpopulation (auxotrophy): UM
Outline: as §1

[11] = tested on: Saccharomyces cerevisiae BY4741 SeMeCo community; test: z-score of subpopulation abundance vs DMSO median, subpopulation auxotrophic for HL; higher = larger share of this subpopulation than in DMSO controls; conditions: 10 µM; 24 h; SM minimal medium; subpopulation (auxotrophy): HL
Outline: as §1

[12] = tested on: Saccharomyces cerevisiae BY4741 SeMeCo community; test: z-score of subpopulation abundance vs DMSO median, subpopulation auxotrophic for HLU; higher = larger share of this subpopulation than in DMSO controls; conditions: 10 µM; 24 h; SM minimal medium; subpopulation (auxotrophy): HLU
Outline: as §1

[13] = tested on: Saccharomyces cerevisiae BY4741 SeMeCo community; test: z-score of subpopulation abundance vs DMSO median, subpopulation auxotrophic for HLM; higher = larger share of this subpopulation than in DMSO controls; conditions: 10 µM; 24 h; SM minimal medium; subpopulation (auxotrophy): HLM
Outline: as §1

[14] = tested on: Saccharomyces cerevisiae BY4741 SeMeCo community; test: z-score of subpopulation abundance vs DMSO median, subpopulation auxotrophic for LUM; higher = larger share of this subpopulation than in DMSO controls; conditions: 10 µM; 24 h; SM minimal medium; subpopulation (auxotrophy): LUM
Outline: as §1

[15] = tested on: Saccharomyces cerevisiae BY4741 SeMeCo community; test: z-score of subpopulation abundance vs DMSO median, subpopulation auxotrophic for HLUM; higher = larger share of this subpopulation than in DMSO controls; conditions: 10 µM; 24 h; SM minimal medium; subpopulation (auxotrophy): HLUM
Outline: as §1

[16] = tested on: Saccharomyces cerevisiae BY4741 SeMeCo community; test: z-score of subpopulation abundance vs DMSO median, subpopulation auxotrophic for HUM; higher = larger share of this subpopulation than in DMSO controls; conditions: 10 µM; 24 h; SM minimal medium; subpopulation (auxotrophy): HUM
Outline: as §1

CCCc1nc(C)c2c(=O)nc(-c3cc(S(=O)(=O)N4CCN(CC)CC4)ccc3OCC)[nH]n12 [Vardenafil HCl Trihydrate] was tested, and the mean cell size [1] was 12.53 ± 0.092, the “z-score of prototroph abundance” value [2] was -0.75 and the “z-score of subpopulation abundance” value [3] was 0.64. For the same compound, the “z-score of subpopulation abundance” value [4] was 1.19, the “z-score of subpopulation abundance” value [5] was 0.41 and the “z-score of subpopulation abundance” value [6] was 0.67. The “z-score of subpopulation abundance” value [7] was -1.19, the “z-score of subpopulation abundance” value [8] was 0.87 and the “z-score of subpopulation abundance” value [9] was 1.92. For the same compound, the “z-score of subpopulation abundance” value [10] was 0.56, the “z-score of subpopulation abundance” value [11] was -0.13 and the “z-score of subpopulation abundance” value [12] was 0.57. For the same compound, the “z-score of subpopulation abundance” value [13] was -0.16, the “z-score of subpopulation abundance” value [14] was -0.24 and the “z-score of subpopulation abundance” value [15] was 0.24.

In the case of Cc1nc(Nc2ccc(F)cc2)nc(N2CCc3ccccc3C2C)c1C (stereo unspecified) [Revaprazan Hydrochloride], the mean cell size [1] is reported as 11.4 ± 0.18, the “z-score of subpopulation abundance” value [3] is reported as -0.84 and the “z-score of subpopulation abundance” value [4] is reported as 0.73. The “z-score of subpopulation abundance” value [5] was 1, the “z-score of subpopulation abundance” value [6] was 0.2 and the “z-score of subpopulation abundance” value [8] was -0.33. For the same compound, the “z-score of subpopulation abundance” value [9] was 0.79, the “z-score of subpopulation abundance” value [10] was 1.11 and the “z-score of subpopulation abundance” value [11] was 0.35. The “z-score of subpopulation abundance” value [12] was -0.07, the “z-score of subpopulation abundance” value [13] was -0.32 and the “z-score of subpopulation abundance” value [16] was 0.45. The “z-score of subpopulation abundance” value [14] was 0.27 and the “z-score of subpopulation abundance” value [15] was 0.14.

For O=C(O)Cc1ccccc1Nc1c(Cl)cccc1Cl [Diclofenac Sodium], the mean cell size [1] was 12.7 ± 0.18, the “z-score of prototroph abundance” value [2] was 1.13 and the “z-score of subpopulation abundance” value [3] was 0.68. For the same compound, the “z-score of subpopulation abundance” value [4] was -0.91, the “z-score of subpopulation abundance” value [5] was -0.51 and the “z-score of subpopulation abundance” value [6] was -0.84. The “z-score of subpopulation abundance” value [7] was -0.23, the “z-score of subpopulation abundance” value [8] was -0.3 and the “z-score of subpopulation abundance” value [9] was -1.76. For the same compound, the “z-score of subpopulation abundance” value [11] was -0.56, the “z-score of subpopulation abundance” value [12] was -1.75 and the “z-score of subpopulation abundance” value [13] was -0.07. For the same compound, the “z-score of subpopulation abundance” value [16] was -1.27 and the “z-score of subpopulation abundance” value [14] was -0.98.

For CC(C)NNC(=O)c1ccncc1 [Iproniazid], the mean cell size [1] was 12.4 ± 0.22, the “z-score of subpopulation abundance” value [3] was -0.2 and the “z-score of subpopulation abundance” value [5] was 0.01. The “z-score of subpopulation abundance” value [6] was 1.04, the “z-score of subpopulation abundance” value [7] was 0.08 and the “z-score of subpopulation abundance” value [8] was -0.24. The “z-score of subpopulation abundance” value [9] was 0.46, the “z-score of subpopulation abundance” value [11] was -0.1 and the “z-score of subpopulation abundance” value [12] was 0.8. For the same compound, the “z-score of subpopulation abundance” value [13] was -0.85, the “z-score of subpopulation abundance” value [16] was 0.2 and the “z-score of subpopulation abundance” value [14] was 0.03. For the same compound, the “z-score of subpopulation abundance” value [15] was 0.07.
